# Measured values reported in ChEMBL document CHEMBL3988442, “University of Dundee, Small-Polar-MMV Screening Library” (2021).
# For some of these results: Entries with a potency or affinity are not part of this list.
# What was measured:
# Set-up in all cases: scale not given: direction of the effect not stated beside the values
# [1] = molecular target: Protein translocase subunit SecA (Escherichia coli (strain K12)) (UniProt P10408); assay: Assay to Identify E. coli SecA ATPase Inhibitors; format: functional; settings: 30 µM
# Sequence of Protein translocase subunit SecA (Escherichia coli (strain K12)) (P10408 whole entry): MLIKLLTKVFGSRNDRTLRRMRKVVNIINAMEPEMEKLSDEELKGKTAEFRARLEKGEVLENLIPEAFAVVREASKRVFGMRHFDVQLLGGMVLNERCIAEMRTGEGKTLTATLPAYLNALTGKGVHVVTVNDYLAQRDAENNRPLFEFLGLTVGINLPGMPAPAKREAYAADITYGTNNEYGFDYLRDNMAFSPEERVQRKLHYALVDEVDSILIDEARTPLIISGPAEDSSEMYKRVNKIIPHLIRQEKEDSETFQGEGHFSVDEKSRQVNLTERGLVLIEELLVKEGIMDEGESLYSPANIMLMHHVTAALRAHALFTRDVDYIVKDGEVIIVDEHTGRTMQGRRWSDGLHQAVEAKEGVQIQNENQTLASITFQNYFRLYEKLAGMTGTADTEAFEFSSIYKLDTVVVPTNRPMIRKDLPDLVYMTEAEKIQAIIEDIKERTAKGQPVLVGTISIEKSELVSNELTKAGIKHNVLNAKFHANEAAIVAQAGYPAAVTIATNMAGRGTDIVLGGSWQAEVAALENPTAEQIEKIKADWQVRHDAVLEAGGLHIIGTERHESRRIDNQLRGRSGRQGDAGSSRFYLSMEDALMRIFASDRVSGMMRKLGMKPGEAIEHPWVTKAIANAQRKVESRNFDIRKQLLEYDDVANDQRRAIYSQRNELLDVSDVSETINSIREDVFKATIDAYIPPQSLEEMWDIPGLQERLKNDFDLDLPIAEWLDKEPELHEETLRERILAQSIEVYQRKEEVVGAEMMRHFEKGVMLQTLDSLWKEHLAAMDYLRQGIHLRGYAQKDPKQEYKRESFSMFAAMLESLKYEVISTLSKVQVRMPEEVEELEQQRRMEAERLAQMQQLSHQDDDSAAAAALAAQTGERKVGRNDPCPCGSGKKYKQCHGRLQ
# [2] = molecular target: T1, Ubiquitin-activating enzyme e1, putative (Leishmania donovani (strain BPK282A1)) (UniProt E9BSI1); assay: Leishmania donovani Ubiquitin Activating Enzyme (LdE1); format: functional; settings: 30 µM
# T1 sequence (whole entry): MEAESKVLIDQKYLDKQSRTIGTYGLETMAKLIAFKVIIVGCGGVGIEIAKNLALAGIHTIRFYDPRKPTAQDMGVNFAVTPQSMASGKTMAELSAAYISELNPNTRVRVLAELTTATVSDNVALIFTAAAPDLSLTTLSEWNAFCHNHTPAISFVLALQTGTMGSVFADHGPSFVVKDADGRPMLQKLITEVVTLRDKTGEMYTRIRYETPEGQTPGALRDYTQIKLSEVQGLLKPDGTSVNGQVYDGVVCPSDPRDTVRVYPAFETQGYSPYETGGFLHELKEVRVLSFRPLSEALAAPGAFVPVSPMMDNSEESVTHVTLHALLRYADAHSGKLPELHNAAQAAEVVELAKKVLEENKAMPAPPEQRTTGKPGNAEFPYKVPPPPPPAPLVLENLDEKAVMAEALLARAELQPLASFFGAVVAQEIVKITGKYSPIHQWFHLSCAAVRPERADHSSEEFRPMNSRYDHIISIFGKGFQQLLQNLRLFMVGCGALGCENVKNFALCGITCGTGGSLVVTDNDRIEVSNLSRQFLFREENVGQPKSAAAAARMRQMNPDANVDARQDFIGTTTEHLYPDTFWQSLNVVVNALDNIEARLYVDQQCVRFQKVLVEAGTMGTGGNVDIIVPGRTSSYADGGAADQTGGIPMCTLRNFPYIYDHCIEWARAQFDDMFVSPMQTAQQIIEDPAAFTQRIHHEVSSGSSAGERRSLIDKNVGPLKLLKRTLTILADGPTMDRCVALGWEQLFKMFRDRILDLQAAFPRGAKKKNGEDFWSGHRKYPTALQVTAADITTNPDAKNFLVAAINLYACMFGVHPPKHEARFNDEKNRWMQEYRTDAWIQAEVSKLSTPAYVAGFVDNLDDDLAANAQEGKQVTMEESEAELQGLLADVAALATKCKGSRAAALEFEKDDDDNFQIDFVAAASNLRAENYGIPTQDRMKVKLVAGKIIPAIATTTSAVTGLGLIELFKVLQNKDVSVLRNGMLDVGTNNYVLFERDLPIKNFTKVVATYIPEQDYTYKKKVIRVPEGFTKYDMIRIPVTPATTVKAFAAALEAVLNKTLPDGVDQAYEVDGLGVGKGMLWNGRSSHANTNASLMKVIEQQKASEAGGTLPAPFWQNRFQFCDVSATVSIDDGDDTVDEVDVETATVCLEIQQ
# [3] = molecular target: AMP-activated protein kinase, AMPK (Homo sapiens) (UniProt P54646+O43741+P54619+Q9UGJ0+Q9Y478+Q13131+Q9UGI9); assay: AMP-dependent Kinase enzyme assay. An in vitro enzyme assay that detects ADP turnover that is directly proportional to AMPK activity. This uses naive AMPK that is activated during the assay with MK-8722; format: functional; settings: 30 µM
# [4] = molecular target: Sialic acid-binding Ig-like lectin 9 (Homo sapiens) (UniProt Q9Y336); assay: Hs-Siglec9 ALPHAscreen SOP 20170721; settings: 10 µM
# Sequence of Sialic acid-binding Ig-like lectin 9 (Homo sapiens) (Q9Y336 whole entry): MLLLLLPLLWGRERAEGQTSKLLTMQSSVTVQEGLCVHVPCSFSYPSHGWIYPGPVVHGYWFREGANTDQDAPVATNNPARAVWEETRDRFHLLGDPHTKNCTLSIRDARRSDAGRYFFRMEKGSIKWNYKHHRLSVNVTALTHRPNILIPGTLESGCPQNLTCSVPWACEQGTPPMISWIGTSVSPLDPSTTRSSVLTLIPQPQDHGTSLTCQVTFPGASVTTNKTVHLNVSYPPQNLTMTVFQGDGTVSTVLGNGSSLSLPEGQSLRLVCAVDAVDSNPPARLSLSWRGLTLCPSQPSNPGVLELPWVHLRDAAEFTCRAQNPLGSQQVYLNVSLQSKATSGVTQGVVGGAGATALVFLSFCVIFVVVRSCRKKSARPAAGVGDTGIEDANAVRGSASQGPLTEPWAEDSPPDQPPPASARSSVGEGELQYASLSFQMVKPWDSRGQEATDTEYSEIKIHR
# Trypanosoma cruzi = assay: Trypanosoma cruzi phosphomannomutase and mannose-1-phosphate guanylyltransferase assay; format: functional; settings: 10 µM
# [5] = molecular target: T2, Arginase-2, mitochondrial (Homo sapiens) (UniProt P78540); assay: in vitro enzyme assay to detect the production of urea directly proportional to the activity of Arginase II; format: functional; settings: 33.3 µM; further: in the data most compounds retested in dose-response had high values
# T2 sequence (whole entry): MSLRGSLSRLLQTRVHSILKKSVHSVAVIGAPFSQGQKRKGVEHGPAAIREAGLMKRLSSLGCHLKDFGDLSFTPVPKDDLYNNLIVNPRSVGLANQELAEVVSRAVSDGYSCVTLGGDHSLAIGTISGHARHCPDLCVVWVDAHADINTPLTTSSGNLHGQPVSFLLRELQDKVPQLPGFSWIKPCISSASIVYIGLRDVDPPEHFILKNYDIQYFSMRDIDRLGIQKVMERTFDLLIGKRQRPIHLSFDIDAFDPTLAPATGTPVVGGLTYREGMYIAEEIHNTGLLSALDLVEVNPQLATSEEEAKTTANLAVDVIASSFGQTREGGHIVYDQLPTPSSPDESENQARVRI
# [6] = molecular target: T3, Proteasome subunit beta (Trypanosoma cruzi) (UniProt O96673); assay: Trypanosoma cruzi proteasome chymotrypsin-like activity (TcProtChymo) assay.; further: in the data most compounds retested in dose-response had high values; format: functional; settings: 9.37 µM
# T3 sequence (whole entry): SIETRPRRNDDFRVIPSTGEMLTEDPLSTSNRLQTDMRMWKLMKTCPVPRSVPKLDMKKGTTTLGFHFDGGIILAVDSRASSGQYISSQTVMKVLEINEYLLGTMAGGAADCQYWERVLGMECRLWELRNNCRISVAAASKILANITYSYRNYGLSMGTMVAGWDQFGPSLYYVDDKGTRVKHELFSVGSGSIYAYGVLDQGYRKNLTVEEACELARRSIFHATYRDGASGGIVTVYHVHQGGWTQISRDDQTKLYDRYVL
# Homo sapiens = organism: Homo sapiens; assay: To identify inhibition of the IFN signalling (Jak-Stat) pathway via expression of an eGFP reporter gene under the control of an IFN-stimulated response element (ISRE) containing MxA promoter.; format: functional; settings: 30 µM
# [7] = molecular target: T4, Tyrosyl-tRNA synthetase, putative (Trypanosoma cruzi (strain CL Brener)) (UniProt Q4DSP6); assay: Trypanosoma cruzi tyrosyl tRNA synthetase (TcYRS) _High Tyrosine SOP; format: functional; settings: 30 µM; further: in the data most compounds retested in dose-response had high values
# T4 sequence (whole entry): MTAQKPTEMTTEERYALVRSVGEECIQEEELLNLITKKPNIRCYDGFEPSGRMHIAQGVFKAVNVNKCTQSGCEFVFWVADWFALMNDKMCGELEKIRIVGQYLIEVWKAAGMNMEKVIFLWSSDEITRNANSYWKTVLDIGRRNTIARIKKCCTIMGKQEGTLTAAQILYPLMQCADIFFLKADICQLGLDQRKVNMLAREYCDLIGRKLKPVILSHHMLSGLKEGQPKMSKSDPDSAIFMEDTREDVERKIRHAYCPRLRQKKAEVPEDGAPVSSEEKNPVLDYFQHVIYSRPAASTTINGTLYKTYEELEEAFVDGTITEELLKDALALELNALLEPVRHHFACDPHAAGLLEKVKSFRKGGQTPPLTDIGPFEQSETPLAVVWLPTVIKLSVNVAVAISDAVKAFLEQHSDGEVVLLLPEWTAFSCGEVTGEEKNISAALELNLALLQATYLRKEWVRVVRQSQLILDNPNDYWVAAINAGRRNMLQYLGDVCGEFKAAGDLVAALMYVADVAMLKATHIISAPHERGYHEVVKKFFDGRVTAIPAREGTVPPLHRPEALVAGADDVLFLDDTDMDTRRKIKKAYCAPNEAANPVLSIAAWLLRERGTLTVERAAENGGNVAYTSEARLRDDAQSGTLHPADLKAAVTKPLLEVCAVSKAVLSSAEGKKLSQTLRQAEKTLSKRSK
# [8] = molecular target: T4, Tyrosyl-tRNA synthetase, putative (Trypanosoma cruzi (strain CL Brener)); assay: Trypanosoma cruzi tyrosyl tRNA synthetase (TcYRS) SOP; format: functional; settings: 30 µM
# [9] = molecular target: Chromo domain-containing protein 1 (Saccharomyces cerevisiae (strain ATCC 204508 / S288c) (Baker's yeast)) (UniProt P32657); assay: ScCHD-1 Enzyme Inhibition Assay; format: functional; settings: 30 µM; further: in the data most compounds retested in dose-response had high values
# Sequence of Chromo domain-containing protein 1 (Saccharomyces cerevisiae (strain ATCC 204508 / S288c) (Baker's yeast)) (P32657 whole entry, the tested form may be a part): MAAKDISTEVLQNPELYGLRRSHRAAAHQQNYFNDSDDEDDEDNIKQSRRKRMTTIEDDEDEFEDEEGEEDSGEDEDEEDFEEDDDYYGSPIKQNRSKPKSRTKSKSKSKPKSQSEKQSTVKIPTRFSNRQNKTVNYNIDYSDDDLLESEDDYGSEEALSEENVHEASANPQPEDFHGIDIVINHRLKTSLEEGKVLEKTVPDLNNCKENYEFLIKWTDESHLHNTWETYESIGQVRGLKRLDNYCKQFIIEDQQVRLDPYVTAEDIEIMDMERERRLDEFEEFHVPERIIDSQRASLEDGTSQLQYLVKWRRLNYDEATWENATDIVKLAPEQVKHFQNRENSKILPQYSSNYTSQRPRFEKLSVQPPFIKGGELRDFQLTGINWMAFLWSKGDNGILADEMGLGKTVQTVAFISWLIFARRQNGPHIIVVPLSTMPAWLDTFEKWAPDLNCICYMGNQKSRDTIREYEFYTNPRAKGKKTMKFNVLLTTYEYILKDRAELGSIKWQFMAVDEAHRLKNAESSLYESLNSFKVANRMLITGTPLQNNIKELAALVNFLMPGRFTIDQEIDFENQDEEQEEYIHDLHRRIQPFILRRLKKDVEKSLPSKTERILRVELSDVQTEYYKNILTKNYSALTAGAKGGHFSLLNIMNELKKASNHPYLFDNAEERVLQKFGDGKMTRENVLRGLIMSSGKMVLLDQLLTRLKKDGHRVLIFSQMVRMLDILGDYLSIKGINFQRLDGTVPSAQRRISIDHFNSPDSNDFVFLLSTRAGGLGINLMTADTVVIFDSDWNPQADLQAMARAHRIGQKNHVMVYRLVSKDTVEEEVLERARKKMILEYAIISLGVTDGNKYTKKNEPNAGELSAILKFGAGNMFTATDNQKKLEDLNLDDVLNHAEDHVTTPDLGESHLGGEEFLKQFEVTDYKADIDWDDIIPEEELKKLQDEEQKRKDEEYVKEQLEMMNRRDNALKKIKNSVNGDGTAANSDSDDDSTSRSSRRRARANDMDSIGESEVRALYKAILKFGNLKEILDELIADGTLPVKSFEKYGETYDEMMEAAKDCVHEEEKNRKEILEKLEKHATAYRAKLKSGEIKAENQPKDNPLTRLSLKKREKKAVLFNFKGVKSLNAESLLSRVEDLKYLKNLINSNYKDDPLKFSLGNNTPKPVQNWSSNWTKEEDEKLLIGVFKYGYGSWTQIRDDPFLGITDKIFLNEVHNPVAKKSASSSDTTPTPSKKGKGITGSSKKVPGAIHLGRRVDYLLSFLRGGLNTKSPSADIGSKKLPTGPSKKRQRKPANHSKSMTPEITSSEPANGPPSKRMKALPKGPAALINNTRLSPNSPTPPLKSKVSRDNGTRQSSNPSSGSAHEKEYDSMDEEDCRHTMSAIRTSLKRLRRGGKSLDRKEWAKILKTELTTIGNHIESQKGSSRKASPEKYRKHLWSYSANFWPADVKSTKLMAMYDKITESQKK
SMILES,Percent Effect [1] [%],Percent Effect [2] [%],Percent Effect [3] [%],Percent Effect [4] [%],Percent Effect (Trypanosoma cruzi) [%],Percent Effect [5] [%],Percent Effect [6] [%],Percent Effect (Homo sapiens) [%],Percent Effect [7] [%],Percent Effect [8] [%],Percent Effect [9] [%]
CCOCC1CN(Cc2ccoc2)Cc2ncn(CC3CC3)c21 (stereo not drawn),-8.23,-2.7,0.834,4.02,-2.34,-0.833,10.1,3.58,4.95,-1.22,-0.436
O=C1[C@@H]2CCN(Cc3ccncc3)C[C@@H]2OCCN1c1ccccc1,-4.52,8,4.63,0.633,4.33,-3.5,15.6,-13.1,8.51,14.1,-5.17
Nc1cc2c(nn1)CCN(C(=O)CC1CCCC1)C2,-3.9,10.1,-4.63,16.5,-3.12,-0.38,-0.246,-1.92,7.39,13.9,-5.84
CC(C)Nc1nc(N2CCOCC2)nc2c1CN(Cc1ccoc1)CC2,-4.76,5.33,12.8,1.46,-1.97,6.76,7.84,8.61,7.45,16.7,-3.95
CN(Cc1ccco1)[C@@H]1CN(C(=O)c2ccnnc2)[C@@H]2CCCO[C@H]12,-2.54,2.74,-7.68,19.2,7.74,-2.4,13.4,-41.3,3.12,13.6,-1.74
COc1ccc(C(=O)N2CCCCC2c2nc(C)cs2)nn1 (stereo not drawn),-4.04,2.6,-3.01,4.77,10.3,3.2,-4.39,7.94,5.83,14.6,69.5
O=C(C1CCC1)N1CCN(c2snc3ccccc23)CC1,-4.56,1.27,21,-7.26,-0.718,9.25,5.83,25.3,-4.17,-12.7,-2
CC(C)(O)CN1CCN(C(=O)c2cc3ccccc3c(=O)[nH]2)CC1,0.132,2.63,5.98,-1.12,-3.6,-2.37,7.57,-8.77,7.45,13,-5.58
